The values below come from PubChem BioAssay AID2685 (National Center for Advancing Translational Sciences (NCATS), 2010).

The campaign covered roughly 320,000 compounds. About 2,100 (0.66%) were called active. About 53% were inconclusive and are not listed. This is one part of a sample in which actives are shown more often than they occur. Calls follow the shape of the dose curve; as a rule, active = well fitted inhibition curve with a large enough effect in the signal ratio, with a control signal flat (not every such curve was filed as active); inconclusive = small, poorly fitted or top-dose-only effect, or effect the other way, or a change in a side signal; inactive = flat fitted curve, though single readings scatter; the % refers to the signal ratio.
Potency is read from the fitted curve at half-maximal effect.

A short description of the assay: qHTS Assay for Lipid Storage Modulators in Drosophila S3 Cells.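 As to cell number change: cells counted by Cell Tracker Red CMTPX staining in the red channel.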 As to lipid storage change, negative = inhibition: % is scaled to controls: 0 for no effect and ±100 for the full control effect. To be noted: BODIPY lipid droplet fluorescence, 18-24 h, cells fed with added oleic acid; cell number change: measured here: cell count max response; series mostly up to 46.1 µM. The gist of the method:
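Drosophila S3 cells got compounds at several concentrations plus oleic acid (400 uM solution). Laser-scanning cytometry with 488 nm excitation read lipid droplets at 500-530 nm and cells at 575-640 nm. Percent activity was relative to 20 uM Triacsin C.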
(In qHTS, concentration-response curves come from the screen itself.)
As to `CC(C)(C)C#CCn1c(/C=[N+](\[O-])C2CCCCC2)nc2ccccc21`, the Potency result is “inactive” and the cell number change is -20.4%.
Taken in the same sequence, the figures for `COCCCNC(NC(=O)c1ccc(Cl)cc1)C(Cl)(Cl)Cl` (stereo not given) were “inactive” and 18.7%.
Consider `O=C(Cn1cccc1C(=O)c1ccccc1)NCCCN1CCOCC1`, for which the Potency result was “inactive” and the cell number change was found to be -0.598%.
For `COCC(=O)Nc1cc(C(=O)NCC(C)C)ccc1Cl`, the Potency result was “inactive” and the cell number change was 4.26%.
With `COc1ccc(N(CC(=O)NC2CCCC2)C(=O)Cn2nnc(-c3ccc(F)cc3)n2)cc1`, the Potency entry was “inactive” and the cell number change stood at 7.89%.
`COc1ccc(C2C(C(=O)N3CCCCC3)CC(=O)N2c2ccc(OC)cc2)cc1` (stereo not given): the Potency result is “inactive” and the cell number change stood at -20%.
`CC(=O)c1ccc(S(=O)(=O)N2CCCc3ccccc32)cc1`: the Potency entry is “inactive” and the cell number change turned out to be 13.2%.
Taken in the same sequence, the figures for `Cc1c(C(=O)NCCN(C)C)oc2ccc(S(=O)(=O)N3CCCC3)cc12` were 0.116 µM (active) and 13.1%.
Consider `CCCNS(=O)(=O)c1cccc2cccnc12`, for which the cell number change is 2.48% and the lipid storage change, negative = inhibition was -0.974% [at 9.22 µM] (inactive).
`CC(Sc1cnccn1)C(=O)O` (stereo not given): the Potency result was “inactive” and the cell number change was -4.62%.
Consider `Cn1c(=O)c(C(=O)NNC(=O)c2ccccc2F)c(O)c2ccccc21`, for which the Potency result was “inactive” and the cell number change is 13%.
For `Cc1nc(CS(=O)(=O)c2ccccc2)cc(Sc2ccc(Cl)cc2)n1`, the Potency entry was “inactive”.
With `CCOC(=O)C1=C(COC(=O)/C=C/c2cc(OC)c(OC)c(OC)c2)NC(=O)NC1C` (stereo not given), the Potency was 18.4 µM (active) and the cell number change is 4.86%.
Regarding `Cc1cc(OC(C)C(=O)NCC(O)c2ccccc2)c2c(C)cc(=O)oc2c1` (stereo not given), the Potency result was “inactive” and the cell number change was 6.57%.
Turning to `CC(NC(=O)COC(=O)CCN1C(=O)C2CC=CCC2C1=O)c1ccc(Br)cc1` (stereo not given), the Potency is 9.2 µM (active) and the cell number change is 1.69%.
Taken in the same sequence, the figures for `COc1ccc(CCNC(=O)COc2nncc3ccccc23)cc1` were “inactive” and -8.53%.
For `Cc1sc2ncnc(SCC(=O)Nc3ccc(CN4CCCC4)cc3)c2c1C`, the Potency result is “inactive” and the cell number change came to 13.1%.
For `CCOC(=O)N1CCN(c2ncc(C(F)(F)F)cc2Cl)CC1`, the Potency result was “inactive” and the cell number change is 23.9%.
Take `Cc1ccc(N(CC(=O)NC2CCCCC2C)S(=O)(=O)c2c(C)noc2C)cc1` (stereo not given): the Potency entry is “inactive” and the cell number change amounted to 1.18%.
On to `O=C(Nc1nnc(Cc2ccc(F)cc2)s1)Nc1ccccc1F`, for which the Potency entry was “inactive” and the cell number change was -6.61%.
The matching figures for `CC1(C)Cc2c(cnn2-c2ccccc2)C(NC(=O)C2(C(N)=O)CC2)C1` (stereo not given): “inactive” and 8.69%.
On to `CN(C(=O)COC(=O)c1ccc2c(c1)NC(=O)CS2)C1CCS(=O)(=O)C1` (stereo not given), for which the Potency result is “inactive” and the cell number change is 4.6%.
In the case of `O=C(CCc1nc2ccccc2c(=O)[nH]1)OCc1cccc(C(F)(F)F)c1`, the Potency result is “inactive” and the cell number change was -19.1%.
Turning to `CC1CN(c2ccc([N+](=O)[O-])cc2F)CCN1C(=O)c1ccco1` (stereo not given), the Potency result was “inactive” and the cell number change is -3.23%.
Take `COc1ccc(CNS(=O)(=O)c2c(C(=O)N3CCCCC3)c(C)n(C)c2C)cc1`: the Potency entry is “inactive” and the cell number change was found to be -6.92%.
As to `CCOc1ccc(-n2c(N)c(C(=O)NCc3ccco3)sc2=S)cc1`, the Potency entry is “inactive” and the cell number change came out at 1.94%.
Regarding `CCC(C)(C)n1nnnc1C(c1ccccc1)N1CCN(C2CCCC2)CC1` (stereo not given), the Potency result is “inactive” and the cell number change was -10.2%.
With `O=C(CNC(=O)c1ccccc1)OCc1cccc([N+](=O)[O-])c1`, the Potency entry is “inactive” and the cell number change is -2.11%.
Regarding `O=C1C=CC(=O)N1Cc1ccccc1`, the Potency was 4.11 µM (active) and the cell number change is -23.7%.
With `N/C(=N\OC(=O)c1ccc([N+](=O)[O-])cc1)c1ccc(Br)cc1`, the Potency entry is “inactive” and the cell number change came out at 19%.
As to `CC1=C(C(=O)OC(C)C)C(c2ccccc2)NC(=O)N1C` (stereo not given), the Potency result was “inactive”.
For `Cc1nccc2[nH]c(=O)c(C(=O)NC3CCCCC3C)cc12` (stereo not given), the Potency result was “inactive” and the cell number change is 3.44%.
Taken in the same sequence, the figures for `COc1ccc(C(=O)N2CCN(S(=O)(=O)c3ccc(C)cc3)CC2)cc1S(=O)(=O)N1CCOCC1` were “inactive” and 3.33%.
With `N#Cc1ccc(COc2cccc3cccnc23)cc1`, the Potency result was “inactive” and the cell number change is -22.2%.
`Oc1[nH]c2ccccc2c1N=Nc1ccc(C(F)(F)F)cn1`: the Potency entry was “inactive” and the cell number change is -7.88%.
As for `c1ccc2c(c1)CCc1c(-c3ccncc3)n[nH]c1-2`, the Potency was 18.4 µM (active) and the cell number change was 7.47%.
Turning to `CC(C(=O)NCCc1ccc(Cl)cc1)n1c(=O)c2cccn2c2cccnc21` (stereo not given), the Potency is 0.517 µM (active) and the cell number change was -6.73%.
Taken in the same sequence, the figures for `O=C(O)CC(C(=O)Nc1ccc(Cl)cc1Cl)C1CCCO1` (stereo not given) were “inactive” and 5.73%.
In the case of `Cn1cccc2[nH]c(=O)nc1-2`, the Potency result is “inactive” and the cell number change stood at 10.2%.
As to `CN(C)S(=O)(=O)c1cccc(NC(=S)N2CCc3ccccc32)c1`, the Potency result is “inactive”.
On to `O=S(=O)(c1ccc(F)cc1)N1CCCN(Cc2c(F)cccc2F)CC1`, for which the Potency entry was “inactive”.
On to `Cc1noc(C)c1COc1ccc(C(=O)N(C)CCOc2ccccc2)cc1`, for which the Potency is 8.2 µM (active) and the cell number change is -18.6%.
Taken in the same sequence, the figures for `CCOC(=O)N1CCN(C(=O)C2CCN(c3nnc(-n4cccc4)s3)CC2)CC1` were “inactive” and 29.4%.
For the molecule `O=C(COC(=O)CNC(=O)c1ccco1)Nc1ccc(Cl)cn1`, the Potency result was “inactive”.
In the case of `Cc1ccc(NS(=O)(=O)c2ccc(Cl)s2)cc1S(=O)(=O)N(C)C`, the Potency entry was “inactive” and the cell number change was 9.65%.
As for `O=C(CN1C(=O)/C(=C/c2ccccc2)SC1=S)NC1CCS(=O)(=O)C1` (stereo not given), the Potency result is “inactive”.
Consider `CCOC(=O)c1c(SCC(=O)Nc2nc(C)cs2)nc(=O)[nH]c1C`, for which the Potency was 13 µM (active) and the cell number change is 11.9%.
As for `O=C(CCN1C(=O)NC2(CCCC2)C1=O)Nc1cccc(S(=O)(=O)N2CCOCC2)c1`, the Potency entry is “inactive” and the cell number change was 2.63%.
